Measurements published in PubChem BioAssay AID1159580 (chemical genetic matrix, 2015).
Screen size: about 5,500 compounds; about 2,000 (36%) were called active. Another 18% or so got no clear call; they are omitted. No stated cut-off is given here; in the data, active means normalized growth mostly below about 0.91 (no sharp cut-off); inconclusive means no clear call, values can overlap the other calls; inactive means mostly above about 0.92. The list shows a part of the results.

Assay: chemical genetic growth profiling, strain panel (AID 1159580);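 further: tested at 20 µM; growth read once vehicle control cultures reached saturation at 30 °C; 1 = growth at the plate median or of vehicle wells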
Conditions: growth OD

Measured: normalized growth

NC(=O)c1ccc[n+]([C@@H]2O[C@H](COP(=O)([O-])OP(=O)(O)OC[C@H]3O[C@@H](n4cnc5c(N)ncnc54)[C@H](O)[C@@H]3O)[C@@H](O)[C@H]2O)c1
inactive: S. cerevisiae deletion strains, locus YJR075W, strain HOC1, stronger effect = lower value 1.02 | S. cerevisiae deletion strains, locus YKL009W, strain mrt4, stronger effect = lower value 0.975 | S. cerevisiae deletion strains, locus YKL068W, stronger effect = lower value 0.987 | S. cerevisiae deletion strains, locus YKL085W, strain MDH1 (second series), stronger effect = lower value 0.986 | S. cerevisiae deletion strains, locus YKL085W, strain MDH1, stronger effect = lower value 0.986 | S. cerevisiae deletion strains, locus YKL160W, strain elf1, stronger effect = lower value 1.06 | S. cerevisiae deletion strains, locus YKL190W, strain CNB1, stronger effect = lower value 0.996 | S. cerevisiae deletion strains, locus YKR001C, strain vps1, stronger effect = lower value 0.997 | S. cerevisiae deletion strains, locus YKR026C, strain gcn3, stronger effect = lower value 1.02 | S. cerevisiae deletion strains, locus YKR091W, strain srl3, stronger effect = lower value 1.02 | S. cerevisiae deletion strains, locus YLL001W, strain dnm1, stronger effect = lower value 1.03 | S. cerevisiae deletion strains, locus YLL026W, stronger effect = lower value 1.02 | S. cerevisiae deletion strains, locus YLL041C, strain sdh2, stronger effect = lower value 1.04 | S. cerevisiae deletion strains, locus YLR027C, strain aat2, stronger effect = lower value 1.03 | S. cerevisiae deletion strains, locus YLR039C, strain RIC1, stronger effect = lower value 0.987 | S. cerevisiae deletion strains, locus YLR058C, strain SHM2, stronger effect = lower value 0.977 | S. cerevisiae deletion strains, locus YLR102C, strain apc9, stronger effect = lower value 0.989 | S. cerevisiae deletion strains, locus YLR113W, strain HOG1, stronger effect = lower value 0.982 | S. cerevisiae deletion strains, locus YLR221C, strain rsa3, stronger effect = lower value 1.04 | S. cerevisiae deletion strains, locus YLR258W, strain gsy2, stronger effect = lower value 1.04 | S. cerevisiae deletion strains, locus YLR262C, strain YPT6 (second series), stronger effect = lower value 1.05 | S. cerevisiae deletion strains, locus YLR262C, strain YPT6, stronger effect = lower value 0.939 | S. cerevisiae deletion strains, locus YLR268W, strain sec22, stronger effect = lower value 1.08 | S. cerevisiae deletion strains, locus YLR320W, strain mms22, stronger effect = lower value 1.03 | S. cerevisiae deletion strains, locus YLR330W, strain CHS5, stronger effect = lower value 0.982 | S. cerevisiae deletion strains, locus YLR342W, strain FKS1 (second series), stronger effect = lower value 0.986 | S. cerevisiae deletion strains, locus YLR342W, strain FKS1, stronger effect = lower value 1.02 | S. cerevisiae deletion strains, locus YLR357W, strain rsc2, stronger effect = lower value 1.05 | S. cerevisiae deletion strains, locus YLR370C, strain arc18, stronger effect = lower value 1.04 | S. cerevisiae deletion strains, locus YLR371W, strain rom2, stronger effect = lower value 0.977 | S. cerevisiae deletion strains, locus YLR384C, strain iki3, stronger effect = lower value 1.04 | S. cerevisiae deletion strains, locus YLR418C, strain cdc73, stronger effect = lower value 1.02 | S. cerevisiae deletion strains, locus YML016C, strain PPZ1, stronger effect = lower value 0.982 | S. cerevisiae deletion strains, locus YML032C, strain rad52, stronger effect = lower value 1.01 | S. cerevisiae deletion strains, locus YML120C, strain ndi1, stronger effect = lower value 1.04 | S. cerevisiae deletion strains, locus YML124C, strain tub3, stronger effect = lower value 0.989 | S. cerevisiae deletion strains, locus YMR058W, strain fet3, stronger effect = lower value 1.04 | S. cerevisiae deletion strains, locus YMR078C, strain ctf18, stronger effect = lower value 0.986 | S. cerevisiae deletion strains, locus YMR125W, strain sto1, stronger effect = lower value 1.06 | S. cerevisiae deletion strains, locus YMR129W, stronger effect = lower value 1.02 | S. cerevisiae deletion strains, locus YMR205C, strain PFK2, stronger effect = lower value 1.04 | S. cerevisiae deletion strains, locus YMR223W, strain ubp8, stronger effect = lower value 0.974 | S. cerevisiae deletion strains, locus YMR231W, strain pep5, stronger effect = lower value 1.04 | S. cerevisiae deletion strains, locus YMR263W, strain SAP30, stronger effect = lower value 1 | S. cerevisiae deletion strains, locus YMR307W, strain GAS1, stronger effect = lower value 0.992 | S. cerevisiae deletion strains, locus YNL067W, strain RPL9B, stronger effect = lower value 1.01 | S. cerevisiae deletion strains, locus YNL071W, strain lat1, stronger effect = lower value 1.03 | S. cerevisiae deletion strains, locus YNL128W, strain TEP1, stronger effect = lower value 0.953 | S. cerevisiae deletion strains, locus YNL153C, strain GIM3, stronger effect = lower value 1.02 | S. cerevisiae deletion strains, locus YNL183C, strain NPR1, stronger effect = lower value 0.969 | S. cerevisiae deletion strains, locus YNL209W, strain ssb2, stronger effect = lower value 1.04 | S. cerevisiae deletion strains, locus YNL233W, strain BNI4, stronger effect = lower value 1.02 | S. cerevisiae deletion strains, locus YNL248C, strain rpa49, stronger effect = lower value 1.07 | S. cerevisiae deletion strains, locus YNL250W, strain rad50, stronger effect = lower value 0.985 | S. cerevisiae deletion strains, locus YNL271C, strain bni1, stronger effect = lower value 0.994 | S. cerevisiae deletion strains, locus YNL298W, strain CLA4, stronger effect = lower value 0.996 | S. cerevisiae deletion strains, locus YNL307C, strain MCK1, stronger effect = lower value 1.01 | S. cerevisiae deletion strains, locus YNL322C, strain KRE1 (second series), stronger effect = lower value 1.03 | S. cerevisiae deletion strains, locus YNL322C, strain KRE1, stronger effect = lower value 0.983 | S. cerevisiae deletion strains, locus YNR049C, strain mso1, stronger effect = lower value 1.02 | S. cerevisiae deletion strains, locus YNR052C, strain pop2, stronger effect = lower value 0.995 | S. cerevisiae deletion strains, locus YOL006C, strain TOP1, stronger effect = lower value 1.01 | S. cerevisiae deletion strains, locus YOL012C, strain htz1 0.903 | S. cerevisiae deletion strains, locus YOL147C, strain pex11, stronger effect = lower value 0.994 | S. cerevisiae deletion strains, locus YOR001W, strain rrp6, stronger effect = lower value 1.05 | S. cerevisiae deletion strains, locus YOR061W, strain CKA2, stronger effect = lower value 0.969 | S. cerevisiae deletion strains, locus YOR069W, strain VPS5, stronger effect = lower value 0.993 | S. cerevisiae deletion strains, locus YOR070C, strain gyp1, stronger effect = lower value 1.02 | S. cerevisiae deletion strains, locus YOR080W, strain dia2, stronger effect = lower value 1.02 | S. cerevisiae deletion strains, locus YOR083W, strain WHI5, stronger effect = lower value 1.06 | S. cerevisiae deletion strains, locus YOR106W, strain vam3, stronger effect = lower value 1.07 | S. cerevisiae deletion strains, locus YOR136W, strain idh2, stronger effect = lower value 0.991 | S. cerevisiae deletion strains, locus YOR144C, strain elg1, stronger effect = lower value 0.991 | S. cerevisiae deletion strains, locus YOR184W, strain ser1, stronger effect = lower value 1 | S. cerevisiae deletion strains, locus YOR231W, strain MKK1, stronger effect = lower value 0.999 | S. cerevisiae deletion strains, locus YOR265W, strain rbl2, stronger effect = lower value 1.02 | S. cerevisiae deletion strains, locus YOR270C, strain vph1, stronger effect = lower value 1.14 | S. cerevisiae deletion strains, locus YOR290C, strain snf2, stronger effect = lower value 1.07 | S. cerevisiae deletion strains, locus YOR316C, strain cot1, stronger effect = lower value 0.988 | S. cerevisiae deletion strains, locus YPL051W, strain arl3, stronger effect = lower value 1.05 | S. cerevisiae deletion strains, locus YPL055C, strain LGE1, stronger effect = lower value 0.997 | S. cerevisiae deletion strains, locus YPL078C, strain atp4, stronger effect = lower value 1.08 | S. cerevisiae deletion strains, locus YPL106C, strain sse1, stronger effect = lower value 1.04 | S. cerevisiae deletion strains, locus YPL240C, strain hsp82, stronger effect = lower value 1.01 | S. cerevisiae deletion strains, locus YPL241C, strain CIN2, stronger effect = lower value 0.984 | S. cerevisiae deletion strains, locus YPL256C, strain CLN2, stronger effect = lower value 0.961 | S. cerevisiae deletion strains, locus YPR119W, strain clb2, stronger effect = lower value 0.993 | S. cerevisiae deletion strains, locus YPR141C, strain kar3, stronger effect = lower value 0.991 | S. cerevisiae deletion strains, locus YPR163C, strain tif3, stronger effect = lower value 1 | S. cerevisiae deletion strains, locus YPR167C, strain met16, stronger effect = lower value 0.998 | S. cerevisiae deletion strains, strain wtn01, stronger effect = lower value 1.03 | S. cerevisiae strains, strain wild type, stronger effect = lower value 0.993
